This is an account of results in PubChem BioAssay (EPA / NIEHS).

Values joined by “and” are separate entries in the source; they are usually repeats but may differ in a detail not shown here. Equal entries are not always repeated. Where a structure was tested more than once in an assay, its records may differ in their call. Active and inactive are the calls of the source. How the source made its calls: active means hit-call score of the fitted dose curve at least 0.9, where 1 is the maximum; inactive means score below 0.9.

Read-out in assay [1]: Urokinase-type plasminogen activator receptor (uPAR), PLAUR (gene 5329)
Nature of the assay: BSK_CASM3C_uPAR: BioMAP Diversity Plus: CASM3C Assay for Urokinase-type plasminogen activator receptor (uPAR) Biomarker Activity (AID 2283054).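 Further: cell-surface uPAR protein level quantified by ELISA.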 As to conditions: primary human coronary artery smooth muscle cells; actives raise or lower the signal.

Read-out in assay [2]: Vascular cell adhesion molecule 1 (VCAM1), VCAM1 (gene 7412)
Description: BSK_CASM3C_VCAM1: BioMAP Diversity Plus: CASM3C Assay for Vascular cell adhesion molecule 1 (VCAM1) Biomarker Activity (AID 2283055).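 Further: VCAM-1 protein level quantified by ELISA on the cells.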 The note with it: primary human coronary artery smooth muscle cells; actives raise or lower the signal.

Read-out in assay [3]: Collagen III, COL3A1 (gene 1281)
Description: BSK_hDFCGF_CollagenIII: BioMAP Diversity Plus: hDFCGF Assay for Collagen III Biomarker Activity (AID 2283056). As to conditions: primary human foreskin fibroblasts; actives raise or lower the signal. Summed up: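 ELISA readout of Collagen III in human dermal (foreskin) fibroblasts, taken 24 h post-treatment. Gain or loss relative to DMSO vehicle fitted in both directions.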

Read-out in assay [4]: Epidermal growth factor receptor (EGFR), EGFR (gene 1956)
Description: BSK_hDFCGF_EGFR: BioMAP Diversity Plus: hDFCGF Assay for Epidermal growth factor receptor (EGFR) Biomarker Activity (AID 2283057). The note with it: primary human foreskin fibroblasts; actives raise or lower the signal. An outline of the steps:
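ELISA readout of EGFR on human dermal fibroblasts (primary foreskin cells), 24 h post-dosing; bidirectional curve fit vs DMSO baseline, gain or loss of signal scored.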

Read-out in assay [5]: Interleukin-8 (IL8), CXCL8 (gene 3576)
Description: BSK_hDFCGF_IL8: BioMAP Diversity Plus: hDFCGF Assay for Interleukin-8 (IL8) Biomarker Activity (AID 2283058). As to conditions: primary human foreskin fibroblasts; actives raise or lower the signal. An outline of the steps:
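IL-8 levels read by ELISA at 24 hours after dosing human skin fibroblast cultures. Parallel SRB staining assessed overt cytotoxicity, and gain or loss of signal was fitted against DMSO control.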

Assay [6] is described as follows: BSK_hDFCGF_Proliferation: Cell Proliferation Assessment in the BioMAP Diversity Plus: hDFCGF Assay (AID 2283059).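 Further: curves fitted for both rise and fall of signal versus DMSO baseline.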 As to conditions: primary human foreskin fibroblasts. Summed up: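 This proliferation readout used SRB total-protein staining of human foreskin fibroblasts […], normalized to DMSO with bidirectional curve fitting.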
Read-out in assay [7]: Macrophage colony-stimulating factor (MCSF), CSF1 (gene 1435)
Description: BSK_hDFCGF_MCSF: BioMAP Diversity Plus: hDFCGF Assay for Macrophage colony-stimulating factor (MCSF) Biomarker Activity (AID 2283060). As to conditions: primary human foreskin fibroblasts; actives raise or lower the signal. Summed up:
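M-CSF levels read by ELISA at 24 h post-dosing in human skin fibroblasts. Parallel cultures stained with SRB assessed cytotoxicity at the same time point; response fitted in both directions against the DMSO baseline.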

A short description of assay [8]: BSK_hDFCGF_SRB: Viability Assessment in the BioMAP Diversity Plus: hDFCGF Assay (AID 2283061).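 Further: cells exposed to compound for 24 h before the read.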 As to conditions: primary human foreskin fibroblasts. An outline of the steps: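 Viability was read as total protein: after 10% TCA fixation, wells were stained with 0.1% sulforhodamine B and read at 560 nm. Primary human foreskin fibroblasts were dosed for 24 h, with bidirectional fitting versus DMSO.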

Read-out in assay [9]: TIMP metallopeptidase inhibitor 1 (TIMP1), TIMP1 (gene 7076)
Nature of the assay: BSK_hDFCGF_TIMP1: BioMAP Diversity Plus: hDFCGF Assay for TIMP metallopeptidase inhibitor 1 (TIMP1) Biomarker Activity (AID 2283062). The note with it: primary human foreskin fibroblasts; actives raise or lower the signal. Summed up: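 TIMP-1 measured by ELISA 24 h after chemical dosing of primary human skin fibroblasts, with gain or loss fitted relative to DMSO. Parallel SRB staining (560 nm) monitored overt cytotoxicity.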

Read-out in assay [10]: Monokine induced gamma interferon (MIG), CXCL9 (gene 4283)
Nature of the assay: BSK_hDFCGF_MIG: BioMAP Diversity Plus: hDFCGF Assay for Monokine induced gamma interferon (MIG) Biomarker Activity (AID 2283063). As to conditions: primary human foreskin fibroblasts; actives raise or lower the signal. Summed up:
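Human primary foreskin fibroblasts in the hDFCGF system, exposed to test chemical for 24 h; MIG measured by ELISA. Bidirectional curve fitting against DMSO negative control as activity baseline.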

Read-out in assay [11]: Matrix Metallopeptidase 1 (MMP1), MMP1 (gene 4312)
Nature of the assay: BSK_hDFCGF_MMP1: BioMAP Diversity Plus: hDFCGF Assay for Matrix Metallopeptidase 1 (MMP1) Biomarker Activity (AID 2283064). The note with it: primary human foreskin fibroblasts; actives raise or lower the signal. Summed up:
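Human foreskin fibroblasts exposed to chemical for 24 h; MMP1 detected by ELISA, with DMSO as baseline for bidirectional fitting.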

Read-out in assay [12]: Vascular cell adhesion molecule 1 (VCAM1), VCAM1 (gene 7412)
Nature of the assay: BSK_hDFCGF_VCAM1: BioMAP Diversity Plus: hDFCGF Assay for Vascular cell adhesion molecule 1 (VCAM1) Biomarker Activity (AID 2283065).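 On AC50: VCAM-1 protein level quantified by ELISA after 24 h chemical exposure.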 As to conditions: primary human foreskin fibroblasts; actives raise or lower the signal. Summed up:
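ELISA readout of VCAM-1 on human dermal fibroblast primary cultures, 24 h after chemical exposure. Gain or loss of signal fitted in both directions against DMSO baseline.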

Read-out in assay [13]: Plasminogen activator inhibitor-1 (PAI1), SERPINE1 (gene 5054)
Description: BSK_hDFCGF_PAI1: BioMAP Diversity Plus: hDFCGF Assay for Plasminogen activator inhibitor-1 (PAI1) Biomarker Activity (AID 2283066). The note with it: primary human foreskin fibroblasts; actives raise or lower the signal. An outline of the steps: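 ELISA readout of PAI-1 from primary human skin fibroblast cultures, 24 h after compound addition. Gain or loss of signal was fitted bidirectionally against DMSO baseline.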

Read-out in assay [14]: Intercellular Adhesion Molecule 1 (ICAM1), ICAM1 (gene 3383)
Description: BSK_KF3CT_ICAM1: BioMAP Diversity Plus: KF3CT Assay for Intercellular Adhesion Molecule 1 (ICAM1) Biomarker Activity (AID 2283067). As to conditions: primary human keratinocytes with fibroblasts; actives raise or lower the signal. An outline of the steps:
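Cell-surface ICAM-1 was measured by ELISA 24 h after dosing primary human skin keratinocytes co-cultured with fibroblasts. Parallel SRB staining tracked overt cytotoxicity. Gain or loss of signal was fitted relative to DMSO.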

Read-out in assay [15]: Interferon-gamma inducible Protein 10 (IP10), CXCL10 (gene 3627)
Description: BSK_KF3CT_IP10: BioMAP Diversity Plus: KF3CT Assay for Interferon-gamma inducible Protein 10 (IP10) Biomarker Activity (AID 2283068). The note with it: primary human keratinocytes with fibroblasts; actives raise or lower the signal. Summed up:
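Signal is secreted/surface IP-10 by ELISA in a human primary skin co-culture of keratinocytes and foreskin fibroblasts, taken 24 h post-dosing; DMSO served as negative control.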

Assay [16] can be described thus: BSK_KF3CT_SRB: Viability Assessment in the BioMAP Diversity Plus: KF3CT Assay (AID 2283069). The note with it: primary human keratinocytes with fibroblasts. Summed up: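 Overt cytotoxicity is assessed as total protein by sulforhodamine B staining in parallel human skin co-cultures at 24 h after dosing. DMSO serves as negative control and baseline.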
Read-out in assay [17]: Interleukin-1 alpha (IL1a), IL1A (gene 3552)
Nature of the assay: BSK_KF3CT_IL1a: BioMAP Diversity Plus: KF3CT Assay for Interleukin-1 alpha (IL1a) Biomarker Activity (AID 2283070). As to conditions: primary human keratinocytes with fibroblasts; actives raise or lower the signal. Summed up: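 Readout is IL-1a level by ELISA, compared bidirectionally with DMSO as baseline. Cells: human keratinocytes co-cultured with foreskin fibroblasts, harvested 24 h post-dose.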

Read-out in assay [18]: TIMP metallopeptidase inhibitor 2 (TIMP2), TIMP2 (gene 7077)
Nature of the assay: BSK_KF3CT_TIMP2: BioMAP Diversity Plus: KF3CT Assay for TIMP metallopeptidase inhibitor 2 (TIMP2) Biomarker Activity (AID 2283071). The note with it: primary human keratinocytes with fibroblasts; actives raise or lower the signal. An outline of the steps:
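ELISA readout of TIMP-2 in keratinocyte plus foreskin fibroblast co-cultures (human skin primary cells), 24 h post-dose. Gain or loss of signal fitted relative to DMSO.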

Read-out in assay [19]: Transforming growth factor beta 1 (TGFb1), TGFB1 (gene 7040)
Description: BSK_KF3CT_TGFb1: BioMAP Diversity Plus: KF3CT Assay for Transforming growth factor beta 1 (TGFb1) Biomarker Activity (AID 2283072). The note with it: primary human keratinocytes with fibroblasts; actives raise or lower the signal. Summed up: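 Read-out: ELISA for TGF-b1 in keratinocyte/foreskin fibroblast human skin co-culture, 24 h after dosing; bidirectional curve fit vs DMSO baseline; gain or loss of signal scored.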

Read-out in assay [20]: C-C motif chemokine 2 (Homo sapiens) (UniProt P13500)
Description: BSK_KF3CT_MCP1: BioMAP Diversity Plus: KF3CT Assay for Monocyte Chemoattractant Protein 1 (MCP1/CCL2) Biomarker Activity (AID 2283073). The note with it: primary human keratinocytes with fibroblasts; actives raise or lower the signal. Summed up: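 ELISA read-out of MCP-1, 24 h post-dose, in primary human skin keratinocytes co-cultured with fibroblasts. Parallel SRB staining monitors cytotoxicity; changes fitted both directions relative to DMSO.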

With `Cc1ccccc1N`, the result in [1], in assay [2], in assay [3], in assay [4], in assay [5] and in assay [6] was inactive. Further, the result in assay [7], in assay [8], in assay [9], in assay [10], in assay [11] and in [12] was inactive. In addition, the outcome in [13], in [14], in assay [15], in [16], in assay [17] and in assay [18] was inactive. Besides, the result in assay [19] and in assay [20] was inactive.

As for `NC(=S)Nc1ccccc1`, the result in assay [1], in assay [2], in assay [3], in [4], in [6] and in [7] was inactive. The outcome in assay [9], in assay [10], in [11], in [12], in assay [13] and in [14] was inactive. For the same molecule, the result in assay [15], in [16], in assay [17], in assay [18], in [19] and in assay [20] was inactive.

As for `Oc1c(I)cc(I)cc1I`, the AC50 in assay [1] is 0.191 µM (active); in assay [3] it was 4.24 µM (active); in [6], 8.03 µM (active); in assay [8], 20 µM (active); in assay [13], 11.5 µM (active); in [14], 20 µM (active). The half-maximal activity concentration (AC50) was 23 µM (active) in assay [15], 27.7 µM (active) in assay [17], 17 µM (active) in assay [18] and 7.06 µM (active) in assay [19]. For the same molecule, the outcome in [2], in assay [4], in assay [7], in assay [9], in assay [10] and in [11] was inactive. Besides, the outcome in assay [12], in assay [16] and in [20] was inactive.

For `O=c1[nH]c(=O)[nH]c(=O)[nH]1`, the result in [1], in assay [2], in assay [3], in [4], in assay [6] and in assay [7] was inactive. The result in [9], in assay [10], in [11], in [12], in assay [13] and in assay [14] was inactive. For the same molecule, the result in assay [15], in assay [16], in assay [17], in assay [18], in [19] and in assay [20] was inactive.

Turning to `CC1(C)Cc2cccc(O)c2O1`, the result in assay [1], in assay [2], in assay [4], in [5], in assay [6] and in [7] was inactive. Further, the outcome in [8], in assay [9], in assay [10], in [11], in assay [12] and in assay [13] was inactive. The result in [14], in [15], in [16], in assay [17], in assay [18] and in assay [19] was inactive. Moreover, in assay [20], the outcome was inactive.

In the case of `O=C(O)C(F)(F)C(F)(F)C(F)(F)C(F)(F)C(F)(F)C(F)(F)C(F)(F)C(F)(F)C(F)(F)C(F)(F)F`, the result in [1], in [2] and in assay [4] was inactive. Besides, the AC50 was 17.1 µM (active) and 5.73 µM (active) and 3.66 µM (active) in assay [3]; 835 nM (active) and 906 nM (active) in [4]; 4.01 µM (active) and 2.28 µM (active) and 2.17 µM (active) in [6]; 10.8 µM (active) and 5.03 µM (active) and 4.97 µM (active) in [7]; 9.33 µM (active) and 5.14 µM (active) and 5.31 µM (active) in assay [9]; 11.5 µM (active) and 4.94 µM (active) and 5.08 µM (active) in assay [10]. Also, the AC50 is 6.98 µM (active) and 5.59 µM (active) and 6.54 µM (active) in [11]; 11.7 µM (active) and 3.07 µM (active) and 4.25 µM (active) in [12]; 10.7 µM (active) and 5.61 µM (active) and 5.09 µM (active) in assay [13]; 12.9 µM (active) and 5 µM (active) and 4.73 µM (active) in assay [14]; 6.91 µM (active) and 5.45 µM (active) and 5.25 µM (active) in [15]; 9.99 µM (active) and 5.01 µM (active) and 5.38 µM (active) in assay [16]. Further, the AC50 is 10.8 µM (active) and 3.41 µM (active) and 5.06 µM (active) in [17]; 9.27 µM (active) and 6.15 µM (active) and 6.13 µM (active) in [18]; 5.59 µM (active) in assay [19]; 7.51 µM (active) and 4.5 µM (active) and 4.55 µM (active) in assay [20].
